Source: PubChem BioAssay
Sampled rows, rich in hits. Any-hit rate of the full collection: about 2.9%.
HEK293 viab: cell viability loss counter-screen | HEK-293-SNCA-luc viability, GF-AFC fluorescence, 24 h | Potency, µM (highest dose often 57.1 µM), for inactives: top-dose activity change, negative = cytotoxicity, actives largely listed as cytotoxic | hit rate 0.12% among 150,000;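 further: potency means the concentration at half of the fitted maximal effect; 0% = DMSO-treated cells and -100% = medium-only wells without cells; nearly all actives have a fitted effect of over 30% in size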
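Cytotoxicity counterscreen: after 24 h compound treatment of genome-edited SNCA-luciferase HEK-293 cells, live-cell protease substrate GF-AFC read by fluorescence after 30 min; activity scaled between DMSO (0%) and medium-only (-100%), curves Hill-fitted.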
IP6K1 inh: IP6K1 kinase inhibition | activity change, % (series mostly up to about 58 µM) | Q92551 | IP6K1 kinase, ADP-Glo luminescence, 2 h; hits give low values | hit rate 0.81% among 140,000; in the data active means activity change below about -25%; further: on the % scale 0 is the no-effect control and ±100 the full control effect
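ADP-Glo luminescence measures ADP made by human IP6K1 during a 2 h RT reaction with ATP/IP6 (mix at 1.3 mM/130 uM); top library doses 57.5 and 19.1 uM final.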
KDM5B inh: KDM5B demethylase inhibition | Potency, µM (highest dose often 57.7 µM), most hits filed as inhibitors | hit rate 2.6% among 220,000 | KDM5B demethylase, FDH-coupled NADH fluorescence (FDH is formaldehyde dehydrogenase) | Q9UGL1 | AID 1347165; further: potency means the concentration at half of the fitted maximal effect; 0% is about no effect; nearly all actives have a fitted effect of over 70% in size
Target sequence (Q9UGL1 whole entry, looked up): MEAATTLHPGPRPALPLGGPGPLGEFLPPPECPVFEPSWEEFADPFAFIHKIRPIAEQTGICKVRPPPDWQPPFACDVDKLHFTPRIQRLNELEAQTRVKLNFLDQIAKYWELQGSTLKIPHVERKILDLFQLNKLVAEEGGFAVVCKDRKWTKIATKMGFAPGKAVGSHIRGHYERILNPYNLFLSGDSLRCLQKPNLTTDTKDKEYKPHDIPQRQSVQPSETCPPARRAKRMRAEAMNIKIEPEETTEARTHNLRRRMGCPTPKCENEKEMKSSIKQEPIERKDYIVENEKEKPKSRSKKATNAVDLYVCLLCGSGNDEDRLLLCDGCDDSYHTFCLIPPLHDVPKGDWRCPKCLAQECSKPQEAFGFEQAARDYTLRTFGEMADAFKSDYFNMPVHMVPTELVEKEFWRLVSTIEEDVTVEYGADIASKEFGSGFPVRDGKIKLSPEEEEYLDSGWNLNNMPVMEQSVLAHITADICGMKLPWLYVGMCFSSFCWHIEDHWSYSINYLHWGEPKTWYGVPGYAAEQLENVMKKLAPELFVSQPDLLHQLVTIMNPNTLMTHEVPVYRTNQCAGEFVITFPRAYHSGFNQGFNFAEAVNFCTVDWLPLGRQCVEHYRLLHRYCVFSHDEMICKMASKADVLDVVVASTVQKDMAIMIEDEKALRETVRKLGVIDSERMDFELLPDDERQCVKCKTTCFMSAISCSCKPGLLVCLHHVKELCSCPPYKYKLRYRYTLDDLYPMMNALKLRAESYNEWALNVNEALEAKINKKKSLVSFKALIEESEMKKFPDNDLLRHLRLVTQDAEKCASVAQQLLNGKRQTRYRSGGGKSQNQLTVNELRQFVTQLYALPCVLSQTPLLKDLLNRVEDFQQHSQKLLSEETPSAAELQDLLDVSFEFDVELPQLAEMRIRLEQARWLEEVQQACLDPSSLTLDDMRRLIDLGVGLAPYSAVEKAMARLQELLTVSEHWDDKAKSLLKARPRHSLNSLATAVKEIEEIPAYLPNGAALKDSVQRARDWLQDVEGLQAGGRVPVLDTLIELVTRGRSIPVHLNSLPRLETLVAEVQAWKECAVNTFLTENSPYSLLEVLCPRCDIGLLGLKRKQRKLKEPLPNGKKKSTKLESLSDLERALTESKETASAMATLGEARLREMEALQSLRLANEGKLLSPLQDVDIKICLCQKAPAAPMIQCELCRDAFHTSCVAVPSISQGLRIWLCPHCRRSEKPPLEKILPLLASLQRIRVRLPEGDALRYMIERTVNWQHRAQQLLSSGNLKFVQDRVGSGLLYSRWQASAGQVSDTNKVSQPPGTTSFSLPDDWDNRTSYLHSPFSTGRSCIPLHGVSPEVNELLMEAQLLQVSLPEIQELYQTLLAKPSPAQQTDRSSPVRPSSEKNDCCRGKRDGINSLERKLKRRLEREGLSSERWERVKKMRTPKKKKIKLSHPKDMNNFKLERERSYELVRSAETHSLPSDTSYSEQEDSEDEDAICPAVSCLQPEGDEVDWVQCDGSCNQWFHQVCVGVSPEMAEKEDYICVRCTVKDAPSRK
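Here, H3K4me3 peptide (12.5 µM in substrate mix) is demethylated by KDM5BΔAP, 200 nM final, after 10 min compound exposure. Formaldehyde product is coupled through FDH (0.25 U/mL in mix) to NADH fluorescence; 30-min ΔRFU feeds dose-response curves.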
SNCA expr inhib: inhibitors of alpha-synuclein (SNCA) gene expression; hit rate 0.17% among 140,000; HEK-293 SNCA-luciferase knock-in, luminescence, 24 h; AID 1671194; Potency, µM (doses to about 57.2 µM), without a hit: top-dose activity change, negative = inhibition, most hits filed as inhibitors;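 further: potency means the concentration at half of the fitted maximal effect; plate controls were DMSO cells for no effect and cell-free wells for full effect; nearly all actives have a fitted effect of over 45% in size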
Active calls of the source: *; i = inactive; u = inconclusive; x = not tested or not shown; [ ] = another dose, or the depositor's remark. Unless noted, the call rests on the fitted dose curve; in most records, active means well fitted curve in the direction sought with a large enough effect; inconclusive means small, poorly fitted or top-dose-only effect, or another doubt; inactive means no such curve, though single readings can be large; an effect the other way counts as inactive or inconclusive.

SMILES	HEK293 viab	IP6K1 inh	KDM5B inh	SNCA expr inhib
c1ccc(-c2noc(-c3cncnc3NCc3ccc4c(c3)OCO4)n2)cc1	21%	-19	13µM*	52%
Cc1ccc(-n2ncc3c(N4CCCCC4)ncnc32)cc1	3%	14	u	0.89µM*
C=C1C(=O)O[C@@H]2C/C(C)=C\C(=O)/C=C(\C)[C@@H](OC(=O)/C(C)=C\C)[C@H](O)[C@@H]12	15µM*	7	x	x
O=S1(=O)NCC2(CCN(Cc3ccoc3)CC2)Oc2ncccc21	-1%	2	50µM*	-11%
Cc1cccc(CC(=O)N2CCc3c(nc4cc[nH]n4c3=O)C2)c1	5%	10	32µM*	-10%
O=C(NCC1Cn2cccc2CN1Cc1ccccc1)c1ccoc1 (centres undefined)	-1%	-12	28µM*	62%
Cn1nc(C2CCNC2)c2c(C(=O)NCc3ccncc3)cc(C3CC3)nc21 (centres undefined)	5%	-5	u	-14%
CCOc1ccccc1C(C)N (centres undefined)	x	x	i	x
CN(C)c1ccc(-c2nc(C3CC(=O)N(c4ccc(Cl)cc4)C3)no2)cc1 (centres undefined)	11%	0	4µM*	-11%
CCOc1ccc(-c2cc3c(=O)n(CCNC(=O)c4ccc(C#N)cc4)ccn3n2)cc1	-1%	-8	20µM*	30%
N#Cc1ccccc1NC(=O)CSc1nncn1CCc1cccs1	x	x	i	x
COc1cccc(-c2cc(C(=O)N(C)CC#N)c3cnn(C)c3n2)c1	x	8	x	x
CCOc1cc(C#N)c(NC(=O)c2ccc3c(c2)OCO3)cc1OCC	x	x	i	x
c1ccc(-c2cc3c(cn2)CN(Cc2ccc4[nH]ccc4c2)CCN3)cc1	u	-4	i	73%[87.6 µM]
O=C1c2cnc(-c3ccoc3)nc2OCCN1Cc1ccc(F)cc1F	-1%[87.6 µM]	2	35µM*	1%[87.6 µM]
CN(Cc1ccc2c(c1)OCO2)C(=O)c1nn(-c2ccccc2)c(=O)c2ccccc12	x	x	i	x
Cc1nnc(NC(=O)c2cc(-c3ccncc3)nc3ccccc23)s1	x	x	i	x
Cc1ccc(CSc2oc(-c3cccs3)nc2S(=O)(=O)c2ccccc2)cc1	2%	-10	i	-23%
COc1cccc(-c2ccccc2NC(=O)C2CCN(Cc3cc(OC)ccc3O)CC2)c1	-30%	19	16µM*	-30%
Cc1nn(-c2ccccc2)c2c1C(C)N(C1CN(C(=O)NC3CCCC3)C1)C2=O (centres undefined)	x	7	x	x
O=C(Nc1cnc(-c2ccccc2)nc1)c1ccc(C2SCCCS2)cc1	x	x	i	x
O=C(c1cc(S(=O)(=O)NC2CC2)c(Cl)cc1Cl)N1CCN(c2ccccc2O)CC1	x	x	i	x
COc1ccccc1-c1nc2cnccn2c1NCCC(=O)N1CCc2ccccc21	19%	3	28µM*	20%
CC(C)(C)c1ccc(-c2cc(C[C@H]3CNCC[C@H]3CC(=O)N3CCOCC3)no2)cc1	4%[87.6 µM]	3	i	-6%[87.6 µM]
COc1cccc(CCC(=O)NCc2nnc3c(-c4nc(C5CC5)no4)cccn23)c1	-13%	-5	u	u
SMILES	HEK293 viab	IP6K1 inh	KDM5B inh	SNCA expr inhib
CC(C)NC(=O)[C@@H]1C[C@@H](NC(=O)c2ccon2)CN1Cc1cccnc1N	-17%	9	i	-3%
Cc1nn(-c2ccccc2)c2c1C(C)N(CC1CN(C(=O)c3ccc(Cl)cc3)C1)C2=O (centres undefined)	x	9	x	x
COc1ccc(-c2noc([C@@H]3CCCN3C(=O)CCc3ccccc3)n2)cc1OC	-23%	0	28µM*	49%
c1ccc(-c2noc(-c3cncnc3NCC3CCCO3)n2)cc1 (centres undefined)	-12%	5	u	82%
CCNC(=O)N[C@H]1CO[C@H]2[C@@H]1OC[C@@H]2Nc1nccc(-c2cccc(F)c2)n1	2%[87.6 µM]	-10	32µM*	u
Cn1cccc1C(=O)N1CC(Oc2ccc(-c3nc(-c4ccccc4)no3)cc2)C1	-7%	8	28µM*	18%
NC(=O)c1c(OCc2c(F)cc(Br)cc2F)nsc1NC(=O)NCCCCN1CCCC1	u	15	x	6.1µM*
O=C1CCN(CC(O)COc2ccccc2)c2ccc(F)cc2CN1C1CC1 (centres undefined)	x	-3	x	x
CCc1ccccc1-n1nc(-c2c(C)nc3scc(CC(=O)N4CCCC4)n3c2=O)cc1C	-19%	0	32µM*	15%
COc1ncccc1-c1cnc2[nH]cc(CC(=O)NC3CCOCC3)c2c1	3%[87.6 µM]	3	u	8%[87.6 µM]
CC(C)CNC(=O)c1cc(C2CC2)nc2onc(C3CCNC3)c12 (centres undefined)	-2%	-4	100µM*	-7%
Cc1ccc(CCNc2ncncc2-c2nc(-c3ccccc3)no2)cc1	30%	-9	32µM*	23%
Cc1cccc(CN2CCCC3(CCN(c4cc(C)c5ccccc5n4)C3)C2=O)c1 (centres undefined)	-22%	15	28µM*	-5%
O=C1c2cnc(-c3cc4ccccc4o3)nc2OCCN1Cc1ccccc1	-8%[87.6 µM]	-12	i	-39%[87.6 µM]
COc1cc2c(cc1OC)C(C[C@H]1CN(S(=O)(=O)c3ccccc3)CC[C@H]1CC(=O)O)=NCC2	17%	19	25µM*	1%
COc1ccc(-c2nc(-c3nnn4c3COC(c3ccc(C)cc3)C4)no2)c(OC)c1 (centres undefined)	-2%	2	20µM*	14%
COc1ccc(-c2nc3c([nH]2)CC(C)(C)CNC3=O)cc1OC	-4%	-9	32µM*	-18%
COCCN(C)C[C@@H]1CN(C(=O)c2cnc(SC)nc2)C[C@@H]1CO	-11%	0	i	-1%
NS(=O)(=O)c1ccc(NC(=O)c2c(F)cccc2Cl)cc1	x	x	i	x
NC(=O)c1nn(CC(=O)NC2CCCCCC2)c(=O)c2ccccc12	x	x	i	x
O=C1c2cc(N3CCOCC3)nc(-c3ccccc3F)c2CN1CC1CC1	-18%[87.6 µM]	12	40µM*	1%[87.6 µM]
O=C(Cn1ccn2nc(-c3ccccc3)c(CO)c2c1=O)NCc1ccccc1Cl	4%	7	20µM*	-23%
COc1ccccc1-c1cccc(CN2CCCC(C(=O)NCc3ccc4c(c3)OCO4)C2)c1 (centres undefined)	-10%	-10	x	u
O=C1CC2CCN(C(=O)c3ccccc3)CC2CCN1 (centres undefined)	0%[87.6 µM]	-11	28µM*	-23%[87.6 µM]
Cc1cn2nc(C(=O)Nc3ccc(F)cc3)cc2c(N(C)Cc2ccccc2)n1	-12%	15	25µM*	8%
